A number with no mark means an inactive call. Inconclusive results are not listed. Entries that show only a call come without a potency. Calls of active or inactive are those of the source. Unless noted, calls come from the whole dose curve; as a rule, active = well fitted curve in the direction sought with a large enough effect in the repeat runs; inconclusive = weak or mixed curves; inactive = no such curve, though single readings can be large; an effect the other way counts as inactive or inconclusive.
Columns and labels:
[1] = qHTS assay to identify small molecule antagonists of the estrogen related receptor (ERR) signaling pathway from Tox21 library - cell viability counter screen (AID 1224834); note: nearly all actives have a fitted effect of over 30% in size
In short: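 In this quantitative HTS format, ERR cells receive compounds in DMSO and are incubated for 17.5 h at 37 C. Live-cell protease activity is then detected with CellTiter-Fluor.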

[2] = target: Luciferin 4-monooxygenase (Photinus pyralis) (UniProt P08659); assay: qHTS assay to identify small molecule inhibitors of firefly luciferase (AID 1224835); note: nearly all actives have a fitted effect of over 25% in size; note: potency is the fitted concentration of half-maximal effect
Luciferin 4-monooxygenase (Photinus pyralis), sequence (P08659 whole entry, looked up): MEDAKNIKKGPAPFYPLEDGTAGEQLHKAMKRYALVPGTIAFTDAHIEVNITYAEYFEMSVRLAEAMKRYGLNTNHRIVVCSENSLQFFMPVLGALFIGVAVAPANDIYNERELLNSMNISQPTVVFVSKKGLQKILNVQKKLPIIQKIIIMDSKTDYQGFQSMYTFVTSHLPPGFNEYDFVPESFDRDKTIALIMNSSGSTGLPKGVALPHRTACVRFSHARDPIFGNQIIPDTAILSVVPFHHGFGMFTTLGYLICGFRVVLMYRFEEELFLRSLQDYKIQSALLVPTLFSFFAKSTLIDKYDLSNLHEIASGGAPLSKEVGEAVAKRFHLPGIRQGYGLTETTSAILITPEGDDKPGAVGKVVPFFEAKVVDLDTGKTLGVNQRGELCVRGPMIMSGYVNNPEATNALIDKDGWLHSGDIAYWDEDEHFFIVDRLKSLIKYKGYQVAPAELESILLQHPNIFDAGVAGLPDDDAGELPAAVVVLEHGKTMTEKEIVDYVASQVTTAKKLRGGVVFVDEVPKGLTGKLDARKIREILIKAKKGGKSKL
In short: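 Quantitative HTS format; KM concentrations of both substrates. Purified P. pyralis FLuc activity quantified from luminescence images.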

[3] = qHTS assay to identify small molecule agonists of the constitutive androstane receptor (CAR) signaling pathway - cell viability counter screen (AID 1224836); note: nearly all actives have a fitted effect of over 45% in size
In short: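 Double-stable HepG2 hepatoma cells (hCAR plus CYP2B6-2.2kb) are treated for 23 h at 37 C with test compounds in 15-point concentration series. PK11195 at 0.75 uM final is co-added. Cell viability is quantified by CellTiter-Fluor.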

[4] = qHTS assay to identify small molecule antagonists of the constitutive androstane receptor (CAR) signaling pathway - cell viability counter screen (AID 1224837); note: nearly all actives have a fitted effect of over 45% in size
In short: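 In quantitative HTS format, compounds at 15 concentrations were applied to HepG2 cells double-transfected with hCAR and CYP2B6-2.2kb under 50 nM CITCO stimulation; live-cell protease activity was read after 23 hr via CellTiter-Fluor.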

[5] = qHTS assay to identify small molecule antagonists of the estrogen related receptor signaling pathway with the pleiotropic PPARgamma coactivator (PGC) from Tox21 10K library - cell viability counter screen (AID 1224840; active = well fitted cell-killing curve with a large enough effect in the repeat runs, not every such curve was filed as active; note: nearly all actives have a fitted effect of over 40% in size)
In short: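 Viability counter screen, PGC/ERR cells: 17.5 h compound exposure at 37 C, CellTiter-Fluor fluorescence endpoint.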

[6] = qHTS assay to identify small molecule antagonists of the estrogen related receptor signaling pathway with the pleiotropic PPARgamma coactivator (PGC) from Tox21 10K library (AID 1224841; call rule not given here; note: actives are mostly falling curves and most rising ones were filed inactive; nearly all actives have a fitted effect of over 50% in size; note: potency is the fitted concentration of half-maximal effect)
In short: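 In the PGC/ERR line, DMSO solutions of test chemicals are pin-delivered to 2,000 cells/well six hours after dispensing. Following eighteen hours' incubation, One-Glo reagent is added and luminescence recorded.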

[7] = qHTS assay to identify small molecule agonists of the estrogen related receptor signaling pathway with the pleiotropic PPARgamma coactivator (PGC) from Tox21 10K library (AID 1224842); note: nearly all actives have a fitted effect of over 15% in size
In short: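 PGC/ERR reporter cells (NTP line) were seeded 2,000 per well, rested 6 h at 37 C/5% CO2, then pin-dosed with compounds in DMSO for 18 h at 37 C; luciferase read by One-Glo luminescence after 30 min at room temperature.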

[8] = target: Thyrotropin receptor (Homo sapiens) (UniProt P16473); assay: qHTS assay to identify small molecule agonists of the thyroid stimulating hormone receptor (TSHR) signaling pathway (AID 1224843; calls by dose curve; note: nearly all actives have a fitted effect of over 45% in size)
Thyrotropin receptor (Homo sapiens), sequence (P16473 whole entry, looked up): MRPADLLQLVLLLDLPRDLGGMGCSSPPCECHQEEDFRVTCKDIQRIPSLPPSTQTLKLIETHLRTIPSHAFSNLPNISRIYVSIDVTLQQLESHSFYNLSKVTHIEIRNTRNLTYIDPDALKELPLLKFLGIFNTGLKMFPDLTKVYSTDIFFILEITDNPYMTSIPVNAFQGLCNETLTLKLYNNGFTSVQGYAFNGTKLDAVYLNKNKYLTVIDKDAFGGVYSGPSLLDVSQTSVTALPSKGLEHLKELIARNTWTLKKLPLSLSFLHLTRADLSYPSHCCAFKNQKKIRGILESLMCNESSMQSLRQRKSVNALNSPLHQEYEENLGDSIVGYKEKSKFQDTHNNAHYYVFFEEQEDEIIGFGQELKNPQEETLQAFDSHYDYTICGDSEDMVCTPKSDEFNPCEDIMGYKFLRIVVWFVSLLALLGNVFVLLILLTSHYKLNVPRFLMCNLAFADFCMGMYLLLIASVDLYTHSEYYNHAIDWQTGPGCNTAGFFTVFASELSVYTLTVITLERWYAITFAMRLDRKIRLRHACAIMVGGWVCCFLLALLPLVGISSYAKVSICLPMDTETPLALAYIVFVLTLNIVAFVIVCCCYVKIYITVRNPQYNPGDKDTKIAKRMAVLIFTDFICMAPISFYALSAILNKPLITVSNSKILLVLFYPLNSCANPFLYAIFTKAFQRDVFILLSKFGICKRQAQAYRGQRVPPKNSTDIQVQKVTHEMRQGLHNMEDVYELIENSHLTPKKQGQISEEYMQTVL
In short: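 Using 15 concentrations per compound in triplicate, cAMP production was monitored in TSHR-HEK293 cells after 30 min compound incubation at RT; HTRF reagents followed, with fluorescence intensity recorded after 1 h.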

[9] = qHTS assay to identify small molecule agonists of the hypoxia (HIF-1) signaling pathway - cell viability counter screen (AID 1224844; calls by dose curve; note: nearly all actives have a fitted effect of over 50% in size)
In short: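 Same wells as the HIF-1 reporter screen; ME-180 cells carrying HRE-bla, 17 hr treatment at 37C; CellTiter-Glo luminescence read after 30 min at room temperature.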

[10] = qHTS assay to identify small molecule agonists of H2AX (AID 1224845; active = well fitted activation curve with a large enough effect in the signal ratio in the repeat runs, not every such curve was filed as active; the % refers to the signal ratio)
In short: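 Wild-type CHO-K1 cells plated overnight, then exposed 3 hr at 37C to compounds at 15 concentrations (0.76% DMSO). Lysed, then HTRF anti-pH2AX(S139)-cryptate/anti-H2AX-d2 detection after 24 hr at room temperature; emissions 665 and 620 nm.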

[11] = qHTS assay to identify small molecule agonists of H2AX - cell viability counter screen (AID 1224847; calls by dose curve; note: top concentration of the series differs between compounds; nearly all actives have a fitted effect of over 30% in size)
In short: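 For this counter screen, overnight-attached CHO-K1 cells received test compounds (15 concentrations, 0.76% DMSO final); 3 hr later at 37C, CellTiter-Glo reagent was added and luminescence recorded after 30 min at room temperature.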

[12] = qHTS assay to identify small molecule antagonists of the estrogen related receptor (ERR) signaling pathway from Tox21 library (AID 1224848); note: nearly all actives have a fitted effect of over 50% in size
In short: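 Tox21 10K compounds in DMSO tested for ERR pathway antagonism in NTP's ERR cell line; 18 h, 37 C exposure; ONE-Glo luminescence.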

[13] = qHTS assay to identify small molecule agonists of the estrogen related receptor (ERR) signaling pathway from Tox21 library (AID 1224849; calls by dose curve; note: nearly all actives have a fitted effect of over 15% in size); conditions: ERR reporter cell line, ONE-Glo luciferase, 18 h; at 92.4 µM (top of the series) unless noted
In short: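 Reporter cells (ERR, NTP source) treated with Tox21 10K compounds 18 h, 37 C. Readout: ONE-Glo luminescence, 30 min RT.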

[14] = qHTS RealTime-Glo MT Cell Viability Assay in HepG2 cells - 24 hour (AID 1224867); note: nearly all actives have a fitted effect of over 50% in size
In short: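 HepG2 cells (600/well) were dispensed with RealTime-Glo reagents, incubated 5 h at 37 °C, then treated with compounds in DMSO for up to 40 h. Nonlytic NanoLuc luminescence reflecting viable cells was read at each stated time point.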

[15] = qHTS RealTime-Glo MT Cell Viability Assay in HEK293 cells - 32 hour (AID 1224868); note: nearly all actives have a fitted effect of over 50% in size; note: potency is the fitted concentration of half-maximal effect
In short: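 HEK293 cells seeded with NanoLuc/prosubstrate reagent, rested 5 h at 37 C, then dosed and kept at 37 C up to 40 h. Nonlytic real-time luminescence from viable cells read at 0, 8, 16, 24, 32 and 40 h.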

[16] = A CellTox Green Cytotoxicity Assay to monitor cytotoxicity in HEK293 cells - 0 hour (AID 1224869); note: nearly all actives have a fitted effect of over 50% in size
In short: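 Homogeneous no-lysis format: HEK293 cell suspension mixed with CellTox Green reagent, seeded, incubated 5 h at 37 C/5% CO2, then dosed by pintool with compound in DMSO.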

[17] = target: Nuclear receptor subfamily 1 group I member 3 (Homo sapiens) (UniProt Q14994); assay: qHTS assay to identify small molecule antagonists of the constitutive androstane receptor (CAR) signaling pathway (AID 1224838); note: nearly all actives have a fitted effect of over 40% in size
Nuclear receptor subfamily 1 group I member 3 (Homo sapiens), sequence (Q14994 whole entry, looked up): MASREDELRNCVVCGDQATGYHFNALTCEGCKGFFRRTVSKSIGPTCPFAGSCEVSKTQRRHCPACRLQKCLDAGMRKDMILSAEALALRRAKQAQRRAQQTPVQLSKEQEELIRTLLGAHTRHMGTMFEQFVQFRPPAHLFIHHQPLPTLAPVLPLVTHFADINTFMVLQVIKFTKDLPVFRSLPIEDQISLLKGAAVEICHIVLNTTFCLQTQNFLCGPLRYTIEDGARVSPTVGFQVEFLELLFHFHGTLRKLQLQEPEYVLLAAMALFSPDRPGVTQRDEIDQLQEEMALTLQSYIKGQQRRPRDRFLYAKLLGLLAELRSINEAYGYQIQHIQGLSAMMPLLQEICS
In short: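 CITCO-stimulated (50 nM final) HepG2 cells stably transfected with hCAR and CYP2B6-2.2kb luciferase were exposed to compounds at 15 concentrations for 24 h at 37 C/5% CO2. A luciferase reagent was added and luminescence recorded after 30 min.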

[18] = qHTS assay to identify small molecule agonists of the hypoxia (HIF-1) signaling pathway (AID 1224846; active = well fitted activation curve with a large enough effect in the signal ratio in the repeat runs, not every such curve was filed as active; the % refers to the signal ratio)
In short: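 In ME-180 cells bearing an HRE-bla construct, 17 h treatment with DMSO-dissolved compounds at 37C was followed by CCF4-AM loading to quantify reporter induction.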

[19] = target: Nuclear receptor subfamily 1 group I member 3 (Homo sapiens) (UniProt Q14994); assay: qHTS assay to identify small molecule agonists of the constitutive androstane receptor (CAR) signaling pathway (AID 1224839);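 note: HepG2 cells stably carrying human CAR and a CYP2B6 luciferase reporter; nearly all actives have a fitted effect of over 15% in size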
In short: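 Readout: firefly luciferase luminescence via ONE-Glo. System: HepG2 double-stable for hCAR and CYP2B6-2.2kb. Conditions: 15-point compound titration, PK11195 at 0.75 uM final, 24 h incubation.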

SMILES | Potency [1] | Potency [2] | outcome [3] | outcome [4] | outcome [5] | Potency [6] | Potency [7] | outcome [8] | Potency [9] | outcome [10] | Potency [11] | Potency [12] | activity change, positive = activation [13] | outcome [14] | Potency [15] | Potency [16] | Potency [17] | outcome [18] | Potency [19]
CCOC(=O)[C@H](CCc1ccccc1)N[C@@H](C)C(=O)N1CCC[C@H]1C(=O)O | inactive | inactive | inactive | inactive | inactive | inactive | inactive | inactive | inactive | inactive | inactive | inactive | 3.79% [at 42.5 µM] | inactive | inactive | inactive |  |  | 
C/C=C1\C(=O)C[C@H]2[C@@H]3CCC4=CC(=O)CC[C@]4(C)[C@H]3CC[C@]12C | inactive | inactive | inactive | inactive |  |  |  |  | inactive | inactive |  |  |  |  | 21.4 µM (active) | inactive | inactive | inactive | 
CCCCCCCCCCCl | inactive | inactive | inactive | inactive | inactive | inactive | inactive |  | inactive | inactive | inactive | inactive | 0.564% | inactive | inactive | inactive |  | inactive | 
CCC(C(=O)NC(N)=O)c1ccccc1 (stereo unspecified) | inactive | inactive | inactive | inactive | inactive | inactive | inactive | inactive |  | inactive | inactive | inactive | -3.04% | inactive | inactive | inactive |  | inactive | 
CN(C)C(=O)Nc1ccccc1 | inactive | inactive | inactive | inactive |  | inactive | inactive | inactive | inactive | inactive |  | inactive | 3.55% | inactive | inactive | inactive | inactive | inactive | inactive
CCC(C)(C)C1CCC(OC)CC1 (stereo unspecified) | inactive | inactive | inactive | inactive |  | inactive | inactive | inactive | inactive | inactive |  | inactive | -1.91% | inactive | inactive | inactive | inactive | inactive | inactive
Nc1[nH]c(=O)ncc1F | inactive | inactive | inactive | inactive | inactive | inactive | inactive |  | inactive | inactive | inactive | inactive | -0.92% [at 42.5 µM] | inactive |  | inactive |  |  | 
c1ccc2cnncc2c1 | inactive | inactive | inactive | inactive | inactive | 27.4 µM (active) | inactive | inactive | inactive |  | inactive | inactive | -2.66% | inactive |  | inactive |  | inactive | 
c1ccc(CCCc2ccccn2)cc1 | inactive | 31.7 µM (active) | inactive | inactive | inactive | inactive |  |  | inactive | inactive |  | inactive | 34.3% (active) | inactive | inactive | inactive | inactive | inactive | 

Reference: PubChem BioAssay (Tox21)
